Out of some 2,000 compounds screened, about 170 (8.5%) were called active. A selection follows. Unmarked numbers belong to inactive results.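 How the source made its calls: active means average inhibition above the solvent-only control mean plus 3 SD (cut at about 6% in these data); inactive means the rest.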
experiment: 535nm fluorescence optical interference, confirmation, artefact control for HGIII-sPLA2 inhibitor project, biochemical, QFRET (AID 743282); details: BODIPY FL product fluorescence interference, at 12.2 µM, active compounds read high;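 further: 0% = DMSO with substrate plus product and 100% = DMSO with substrate alone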

| Compound | inhibition |
| --- | --- |
| COCCn1c(SCC(=O)Nc2cc(OC)ccc2OC)nc2c(c1=O)SC(C)C2 (stereo not given) | -17.4% |
| COc1cc(NS(=O)(=O)c2ccc3ccccc3c2)c2ncccc2c1 | 5.89% |
| CSc1ccc(NC(=O)/C=C/C(=O)O)cc1 | -8.22% |
| CSC1=NN(c2ccccc2)CN(c2ccccc2)N1C | 4.75% |
| CC(C)(c1ccccc1)c1ccc(OCCN)cc1 | -22.1% |
| S=c1[nH]nc(-c2ccco2)n1/N=C/c1ccccc1 | -0.08% |
| Cc1nnc(Sc2nc3c(c(=O)[nH]c(=O)n3C)n2Cc2ccccc2)s1 | -6.93% |
| CC(C)(C)c1cc2cccnc2n1Cc1cccc(F)c1 | -9.11% |
| CC(=O)Oc1ccc2c(c1)C(=O)c1ccccc1C2=O | -2.62% |
| C=CCn1c(C23CC4CC(CC(C4)C2)C3)n[nH]c1=S | -2.58% |
| Cn1c2c(c(=O)n(C)c1=O)C1c3ccccc3OCC1C(C)(C)O2 (stereo not given) | -3.5% |
| CCCCn1c(=S)[nH]c2ccccc2c1=O | -2.71% |
| CCNC(=S)Nc1ccc(OC(F)(F)F)cc1 | 0.41% |
| CC(Oc1ccc2ccccc2c1)C(=O)NNC(=S)NC(=O)c1ccco1 (stereo not given) | -3.72% |
| NS(=O)(=O)c1ccc(CCNC(=O)NC2CCCCC2)cc1 | -4.36% |
| COc1ccc(C(=O)NC(=S)NNC(=O)c2c(-c3ccccc3)noc2C)cc1 | -3.7% |
| Cc1ccc2sc(NNC(=O)c3ccc4c(c3)OCCO4)nc2c1C | 3.21% |
| CC(C(=O)Nc1ccccc1-c1ccccc1)N1CCOCC1 (stereo not given) | -7.3% |
| COc1ccc(NC(=O)C2C3C=CC(C3)C2C(=O)NCc2ccccn2)c(OC)c1 (stereo not given) | -6.28% |
| CCN(CC(=O)NC1CCS(=O)(=O)C1)S(=O)(=O)c1ccccc1 (stereo not given) | -0.3% |
| Cc1ccc(C2CC(c3cccc(C)c3)n3nc(N)nc3N2)cc1 (stereo not given) | -10.8% |
| Cc1cccc(N2CCN(c3ccc(NC(=O)/C=C\C(=O)O)cc3)CC2)c1 | 3.01% |

| Compound | inhibition |
| --- | --- |
| CC(=O)NC(c1cccs1)c1cc(Br)c2cccnc2c1O (stereo not given) | 1.21% |
| O=C(Nc1cccc(F)c1)c1cc(-c2ccco2)nc2ccccc12 | 4.81% |
| Cc1c(Cl)cccc1NC(=S)NCc1ccc2c(c1)OCO2 | 0.14% |
| COc1ccccc1OCC(=O)OCn1c(SC)nnc(C)c1=O | 0.95% |
| CCc1cc(-c2n[nH]c(=S)n2CC(C)C)cs1 | -0.76% |
| C=CCNc1scc(-c2ccccc2)[n+]1CC=C | -8.41% |
| N#CC1(Nc2ccc(-c3ccc(Cl)cc3)cc2)CCCC1 | 6.64% (active) |
| Nc1ccc(Nc2ccccc2)cc1 | 1.54% |
| CC(=O)/C(=N\Nc1ccc(Cl)cc1Cl)Sc1cccc2cccnc12 | -6.02% |
| CN(CC(=O)Nc1ccc(N2CCOCC2)cc1)CC(=O)Nc1ccccc1[N+](=O)[O-] | -3.73% |
| O=C(NNc1ccccn1)c1ccc(Cl)nc1 | 34% (active) |
| Cc1[nH]c(N)nc(=S)c1CCCNc1ccccc1 | 0.28% |
| C/C(=N/NC(=O)c1cc(Cl)ccc1O)C12CC3CC(CC(C3)C1)C2 | -3.29% |
| C/C(=N\Nc1ccc(Cl)nn1)c1ccccc1O | 1.8% |
| Cc1c(C(=O)N/N=C/c2ccccc2)[nH]c2c([N+](=O)[O-])cccc12 | -10.6% |
| CC1=CC(C)(C)NC(=S)N1c1ccccc1 | -3.33% |
| O=C(NNC(=S)NC1CCCCC1)c1ccccc1Cl | -4.68% |
| CCCCn1c(N)c(N(CCOC)C(=O)COc2c(C)cccc2C)c(=O)[nH]c1=O | -7.38% |
| O=C(N/N=C/c1cc(Cl)cc([N+](=O)[O-])c1O)C(O)(c1ccccc1)c1ccccc1 | 5.59% |
| O=C(NC(=S)Nc1ncccn1)c1ccccc1Br | -4.76% |
| CN(C)S(=O)(=O)c1cccc(NC(=S)N/N=C/C(=O)c2ccccc2)c1 | 5.77% |
| NC(c1csc(NC(=O)Nc2ccccc2Oc2ccccc2)n1)c1ccccc1Cl (stereo not given) | 4.15% |

| Compound | inhibition |
| --- | --- |
| CC(C)=CCCC1(C)C=Cc2c(ccc3c2[nH]c2cc(O)c(C)cc23)O1 (stereo not given) | 8.94% (active) |
| Cc1sc2nc(SCC(=O)c3ccc(O)c(O)c3)n(Cc3ccco3)c(=O)c2c1C | 0.57% |
| COc1ccccc1OCCn1c(SCC(N)=O)nc2ccccc21 | -8.97% |
| O=C(COc1ccc(S(=O)(=O)NCc2ccccc2)cc1)N1CCOCC1 | -4.58% |
| O=C(OC12CC3CC(CC(C3)C1)C2)c1ccc(NCc2cc(O)ccc2O)cc1 | 12.9% (active) |
| NC(Cc1ccccc1)c1csc(Nc2cc(Oc3ccccc3)ncn2)n1 (stereo not given) | -10.4% |
| Cc1cc(-c2n[nH]c(=S)n2-c2ccc(C)c(C)c2)no1 | 2.66% |
| O=C(NN1C(=O)C2C3C=CC(C3)C2C1=O)c1ccco1 (stereo not given) | -5.42% |
| N=C(N)SCc1cccc2ccccc12 | -8.26% |
| CCN(Cc1ccccc1)C(=O)CN1C(=S)NC(C)(C)CC1C (stereo not given) | -7.34% |
| CC(NC(=O)COC(=O)Cn1cc(C(F)(F)F)ccc1=O)c1ccccc1 (stereo not given) | -1.38% |
| O=C(CSc1nc2ccccc2n1Cc1ccccc1)NNC(=S)Nc1ccccc1 | -3.82% |
| COc1ccc(Cl)cc1C(=O)NNC(=S)NC1CCCC1 | 3.94% |
| CCc1cccc(CC)c1NC(=S)NCc1ccc2[nH]c(C)cc2c1 | -0.12% |
| O=C(NNC(=S)Nc1ccc(Br)cc1Cl)c1ccco1 | 3.75% |
| Cc1ccc(NC(=S)NNC(=O)CSc2nnc(SCc3ccccc3Cl)s2)cc1 | 0.65% |
| CC[C@]1(O)C[C@@H]2CN(CCc3c([nH]c4ccccc34)[C@@](C(=O)OC)(c3cc4c(cc3OC)N(C)[C@H]3[C@@](O)(C(=O)OC)[C@H](OC(C)=O)[C@]5(CC)C=CCN6CC[C@]43[C@@H]65)C2)C1 | -25% |
| c1ccc(C2=Nc3cccc4cccc(c34)N2)cc1 | 11.4% (active) |
| Cc1cccc(NC(=S)NCCN(C2CCCCC2)C2CCCC2)c1 | -19.9% |
| COc1cc(/C=N/n2c(C)n[nH]c2=S)ccc1OCc1ccccc1 | -3.5% |
| COc1cccc(NC(C)=[N+](C)CCNS(=O)(=O)c2ccc(Cl)cc2)c1 | -14.7% |
| Cc1ccc(-c2csc(NNC(=O)c3ccccc3)n2)cc1 | 6.07% (active) |

| Compound | inhibition |
| --- | --- |
| O=C1C(=O)N(Cc2ccc(-c3ccsc3)cc2)c2ccc(OC(F)(F)F)cc21 | 4.49% |
| CC(C)c1cc(C(=O)N/N=C/c2ccoc2)c(O)c(C(C)C)c1 | 4.05% |
| CCOc1ccc2[nH]c(=S)sc2c1 | -2.18% |
| CCOc1ccc(/C=N/NC(N)=S)cc1 | -2.77% |
| Cc1cccc(-n2cnc(C(=O)NNC(=S)Nc3ccccc3)c2)n1 | -2.38% |
| Oc1ccc2ccccc2c1N=Nc1nccs1 | 18.1% (active) |
| O=C(CCl)NNc1cccc(Cl)n1 | 113% (active) |
| Cc1ccccc1NC(=O)C1CCN(c2ncccn2)CC1 | -0.85% |
| Brc1ccccc1C1Nc2cccc3cccc(c23)N1 | 16.4% (active) |
| COc1ccc(C(N)c2csc(NC(=O)Nc3cccc(C(F)(F)F)c3)n2)cc1 (stereo not given) | 5.13% |
| CC(C)c1ccc(Nc2nnc(SCC(=O)c3nnc(-c4ccccc4)o3)s2)cc1 | -8.04% |
| Cn1cc(Cl)c(C(=O)NNC(=S)Nc2cccc(Cl)c2)n1 | 0.3% |
| CC(C)CC(=O)NC(=S)NNC(=O)c1cccc([N+](=O)[O-])c1 | -0.46% |
| C#CCCCc1nc2ccccc2c(=O)n1N | -6.82% |
| Cc1ccc(S(=O)(=O)N2CCOCC2)cc1C(=O)NC(=S)N(Cc1ccccc1)C(C)C | -1.68% |
| Cc1cc(NCCc2c[nH]c3ccccc23)ccc1Oc1cccnc1 | -3% |
| C/C(=N\NC(=O)CSc1nc2ccccc2c(=O)n1-c1ccccc1C)c1cccs1 | -14.6% |
| COCCCNC(=O)CNC(=S)N(Cc1cc(OC)c(OC)c(OC)c1)C1CCCC1 | -10.5% |
| O=C(NNC(=S)Nc1ccc(F)cc1)[C@H]1C[C@@H]1c1ccccc1 | 1.83% |
| CN(C)c1ccc(NC(=O)NC2CCCCN(Cc3ccc(Cl)cc3)C2=O)cc1 (stereo not given) | -5.22% |
| COc1ccc(C(=O)Nc2sc(C)c(C)c2CN2CCOCC2)cc1 | -13.2% |
| CCOC(=O)C1(Cc2cccc(OC)c2)CCCN(C(=O)CCSC)C1 (stereo not given) | -20.8% |

| Compound | inhibition |
| --- | --- |
| Cc1cc(-n2nc(C)cc2C)n2ncc(-c3ccccc3)c2n1 | -10.6% |
| Cc1c(NC(=S)NCc2ccc(F)cc2)cccc1[N+](=O)[O-] | -0.65% |
| S=C(NNC(=S)NC1CC2CCC1C2)NC1CC2C=CC1C2 (stereo not given) | 3.69% |
| CCCCOc1ccc(CSC(=N)N)cc1[N+](=O)[O-] | -15.6% |
| CCOc1ccc(Br)cc1CSC(=N)N | -9.39% |
| COc1ccc2c(c1)c(=Cc1ccc(N(C)C)cc1)c1cc(-c3ccccc3)[n+](C)n12 | -26.7% |
| Cc1cccc(C)c1NC(=O)CN1C(=O)C(C)Oc2ccccc21 (stereo not given) | -4.96% |
| CC(=O)c1nnn(-c2ccc(Cl)cc2C#N)c1C | -6.79% |
| CCCCCCCCCCOC(=O)C[N+](C)(C)CC1CCCCC1O (stereo not given) | -19.3% |
| Cc1ccc(C2Nc3ccccc3C(=O)N2CCN2CCNC2=O)cc1 (stereo not given) | -4.79% |
| CCOC(=O)NC(=O)/C(C#N)=C\c1ccccc1 | -4.97% |
| COc1cc(OC)cc(C2=Cc3ccccc3C(CC(=O)c3ccco3)N2c2ccc(-c3cnc(OC)nc3)cc2)c1 (stereo not given) | -14% |
| O=C(/C=C/c1c(Cl)cccc1Cl)NCc1ccccc1 | -0.31% |
| Nc1ccc2c(c1)C(O)c1ccc(Cl)cc1-2 (stereo not given) | 7% (active) |
| O=C(NNC(=S)NC1CC2CCC1C2)c1ccc(Cl)cc1 (stereo not given) | 0.11% |
| COC(=O)C(C)n1cnc2c(nnn2-c2ccc(F)cc2)c1=O (stereo not given) | -6.41% |
| C/C(=N\NC(=S)Nc1ccc(C)cc1)c1cc2ccccc2o1 | -2.09% |
| NC[C@H](Cc1ccccc1)NCCc1cc(C(F)(F)F)cc(C(F)(F)F)c1 | -15.8% |
| COc1ccc(C(=O)NNC(=S)NC(=O)c2ccccc2)cc1 | -1.93% |
| Nc1[nH]c(C(=O)c2ccccc2)c(-c2ccc(Br)cc2)c1C(=O)NC1CC1 | -0.53% |
| COc1ccnc(NC(=S)N2CCN(c3ncc(C(F)(F)F)cc3Cl)CC2)c1 | -6.49% |
| CCOC12CC(C)(C)CC(C)(CC3=C1C(=O)CC(C)(C)C3)C2 (stereo not given) | -12.7% |
